According to the supplement of paper PMC10849652:
Of roughly 8,800 targets only a part is listed; those with a hit were picked by preference. About 0.5% of all pairs of compound and target were hits.

Assays:
Assay in all cases: log2 fold change, soluble protein after heating vs DMSO (PISA); higher = thermal stabilisation; K562 lysate, 10 uM; active = over 0.2 and 3.5 SD of the protein, either way, in both replicates (recomputed)
[1] = compound: C#Cc1cccc(Nc2ncnc3cc(OCCOC)c(OCCOC)cc23)c1 [erlotinib]
In short: (§1)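 K562 pellets were dounce-homogenised in PBS pH 7.4 containing 1 mM MgCl2, and the crude extract, at 1 mg/mL protein, was exposed to 10 μM compound for 30 min. Aliquots were heated for 3 min across 48°C-58°C, pooled, brought to 0.5% NP-40 at 4°C and spun at 21,000xg for 90 min, with the supernatant taken as soluble protein. TMTpro 16plex LC-MS/MS with equalised channel sums quantified that protein. Values are log-two fold changes in thermal stability relative to solvent controls, taken from duplicates.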

[2] = compound: C/C(=N\NC(=O)C1=CC(=CC=C1)S(=O)(=O)N2CCOCC2)/C3=C(C=CC(=C3)Cl)O
In short: as §1

[3] = compound: C1=CC(=CC=C1C2=NC3=C(N2)C=C(C=C3)C(=O)N)OC4=CC=C(C=C4)Cl
In short: as §1

[4] = compound: C1=CC2=C(C=CC(=C2)/C=C\3/C(=O)NC(=NCC4=CC=CS4)S3)N=C1
In short: as §1

[5] = compound: C1=CC2=NC=CN=C2C=C1/C=C/3\C(=O)NC(=O)S3
In short: as §1

[6] = compound: C1=CC=C(C=C1)C2=NC(=C(N2)C3=CC=NC=C3)C4=CC(=C(C=C4)Cl)O
In short: as §1

[7] = compound: C1=CC=C2C(=C1)C3=NNC4=CC=CC(=C43)C2=O
In short: as §1

[8] = compound: C1CCN(C1)C(=O)NC2=CC=CC(=C2)NC3=NC=C(C(=N3)NCCC4=CN=CN4)Br
In short: as §1

[9] = compound: C1CN(CCC1(CC2=CC=C(C=C2)Cl)N)C3=NC=NC4=C3C=CN4
In short: as §1

[10] = compound: C1COCCN1CCN2C3=CC=CC=C3N=C2NC(=O)C4=CC(=CC=C4)[N+](=O)[O-] [IRAK-1-4 Inhibitor I]
In short: as §1

[11] = compound: C=CC(=O)N1CCC[C@@H](n2nc(-c3ccc(Oc4ccccc4)cc3)c3c(N)ncnc32)C1 [ibrutinib]
In short: as §1

[12] = compound: CC(=O)c1cnc2ccc(-c3cc(Cl)c(O)c(Cl)c3)nc2c1N[C@H]1CC[C@H](CN(C)C)CC1
In short: as §1

[13] = compound: CC(C)(C)Cn1c(N)nc2ccc(-c3[nH]c(C(C)(C)C)nc3-c3ccc(F)cc3)nc21 [ralimetinib]
In short: as §1

[14] = compound: CC(C)(O)CC(=O)NCCn1ccc2ncnc(Nc3ccc(Oc4cccc(C(F)(F)F)c4)c(Cl)c3)c21
In short: as §1

[15] = compound: CC(C)C1=C2N=C(C=C(N2N=C1)NCC3=CC=CC=C3)NCCCCCCN
In short: as §1

[16] = compound: CC1=C(C(CC(=O)N1)C2=CC=C(C=C2)C(F)(F)F)C(=O)NC3=C(C=C4C(=C3)C=NN4)F
In short: as §1

[17] = compound: CC1=C(C2=C(C=C1)C(=O)C3=CC=CC=C3N2CCCN)C
In short: as §1

[18] = compound: CC1=C(C=C(C=C1)NC(=O)C2=CC(=CC=C2)C(C)(C)C#N)NC3=CC4=C(C=C3)N=CN(C4=O)C
In short: as §1

[19] = compound: CC1=C(C=C(C=C1)NC(=O)C2=CC(=CC=C2)N(C)C)NC(=O)C3=CC=C(C=C3)O
In short: as §1

[20] = compound: CC1=CC=C(C=C1)SC2=C3C=C(SC3=CN=C2)C(=O)N
In short: as §1

Measured: log2 fold change

TIAL1 isoform 2 (UniProt Q01085)
inactive: [1] 0.015 | [2] -0.001 | [3] 0.023 | [4] -0.015 | [5] -0.019 | [6] -0.035 | [7] 0.059 | [8] 0 | [9] 0.017 | [10] 0.058 | [11] 0.018 | [12] -0.004 | [13] -0.063 | [14] -0.001 | [15] -0.001 | [16] 0.049 | [17] 0.015 | [18] -0.167 | [19] -0.06 | [20] -0.012

THADA (UniProt Q6YHU6)
Chain of UniProt Q6YHU6 (Q6YHU6 whole entry, looked up): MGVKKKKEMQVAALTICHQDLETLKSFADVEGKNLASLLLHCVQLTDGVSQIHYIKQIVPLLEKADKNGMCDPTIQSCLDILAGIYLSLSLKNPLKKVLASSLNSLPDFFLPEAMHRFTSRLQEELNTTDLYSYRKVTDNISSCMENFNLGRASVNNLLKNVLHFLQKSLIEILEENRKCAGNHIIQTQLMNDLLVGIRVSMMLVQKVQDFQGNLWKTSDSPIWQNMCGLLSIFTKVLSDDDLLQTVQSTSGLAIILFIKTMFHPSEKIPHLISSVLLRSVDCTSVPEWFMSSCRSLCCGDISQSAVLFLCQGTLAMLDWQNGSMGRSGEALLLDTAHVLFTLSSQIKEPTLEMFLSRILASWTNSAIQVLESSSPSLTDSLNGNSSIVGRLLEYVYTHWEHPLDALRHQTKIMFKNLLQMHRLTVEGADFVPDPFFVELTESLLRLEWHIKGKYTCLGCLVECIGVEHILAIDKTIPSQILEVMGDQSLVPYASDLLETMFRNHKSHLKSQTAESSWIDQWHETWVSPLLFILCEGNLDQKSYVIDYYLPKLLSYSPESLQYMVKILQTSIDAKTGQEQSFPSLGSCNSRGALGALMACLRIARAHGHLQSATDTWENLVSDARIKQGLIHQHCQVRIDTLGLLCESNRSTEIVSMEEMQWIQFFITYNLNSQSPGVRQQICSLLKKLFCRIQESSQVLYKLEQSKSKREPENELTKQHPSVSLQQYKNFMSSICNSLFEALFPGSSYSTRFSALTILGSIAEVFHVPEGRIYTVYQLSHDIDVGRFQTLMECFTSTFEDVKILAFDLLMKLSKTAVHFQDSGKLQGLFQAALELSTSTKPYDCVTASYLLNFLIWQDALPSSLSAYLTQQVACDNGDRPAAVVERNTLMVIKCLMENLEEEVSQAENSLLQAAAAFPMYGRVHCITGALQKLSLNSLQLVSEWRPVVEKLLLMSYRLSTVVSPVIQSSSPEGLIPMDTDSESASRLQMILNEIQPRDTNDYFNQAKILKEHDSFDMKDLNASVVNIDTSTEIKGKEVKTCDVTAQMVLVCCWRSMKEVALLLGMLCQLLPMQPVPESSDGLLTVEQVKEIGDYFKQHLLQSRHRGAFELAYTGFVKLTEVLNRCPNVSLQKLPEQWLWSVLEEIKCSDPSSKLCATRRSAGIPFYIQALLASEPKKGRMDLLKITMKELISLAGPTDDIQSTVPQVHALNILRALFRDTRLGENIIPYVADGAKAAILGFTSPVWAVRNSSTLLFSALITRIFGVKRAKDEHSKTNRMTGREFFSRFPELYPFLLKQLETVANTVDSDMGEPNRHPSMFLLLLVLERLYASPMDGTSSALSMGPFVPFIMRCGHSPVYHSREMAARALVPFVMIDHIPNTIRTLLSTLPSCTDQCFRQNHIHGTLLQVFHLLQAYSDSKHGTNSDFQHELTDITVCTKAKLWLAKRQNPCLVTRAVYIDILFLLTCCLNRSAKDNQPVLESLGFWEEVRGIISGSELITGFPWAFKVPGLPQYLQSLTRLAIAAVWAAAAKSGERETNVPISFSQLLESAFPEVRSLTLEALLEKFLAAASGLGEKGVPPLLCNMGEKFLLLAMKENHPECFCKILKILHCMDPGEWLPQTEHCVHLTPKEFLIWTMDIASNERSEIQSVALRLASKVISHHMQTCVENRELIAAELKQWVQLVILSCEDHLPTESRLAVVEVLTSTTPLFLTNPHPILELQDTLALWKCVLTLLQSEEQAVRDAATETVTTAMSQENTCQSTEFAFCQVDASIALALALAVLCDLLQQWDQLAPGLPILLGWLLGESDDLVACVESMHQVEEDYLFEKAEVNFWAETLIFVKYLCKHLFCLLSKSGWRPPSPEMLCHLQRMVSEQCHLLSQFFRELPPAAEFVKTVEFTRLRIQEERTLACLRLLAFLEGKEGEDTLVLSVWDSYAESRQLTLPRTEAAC
inactive: [1] 0.059 | [2] -0.003 | [3] 0 | [4] 0.004 | [5] -0.011 | [6] -0.004 | [7] -0.017 | [8] -0.024 | [9] 0.017 | [10] -0.017 | [11] 0.011 | [12] 0.006 | [13] -0.009 | [14] -0.029 | [15] -0.016 | [16] -0.01 | [17] 0.012 | [18] 0.028 | [19] 0.03 | [20] 0.013

TTC27 (UniProt Q6P3X3)
inactive: [1] 0.017 | [2] 0.018 | [3] -0.043 | [4] 0.004 | [5] 0.007 | [6] -0.014 | [7] -0.028 | [8] -0.015 | [9] 0.006 | [10] -0.013 | [11] -0.025 | [12] 0.017 | [13] -0.012 | [14] 0.046 | [15] 0.02 | [16] 0 | [17] -0.011 | [18] -0.012 | [19] 0.034 | [20] 0.042

TTK (UniProt P33981)
Chain of UniProt P33981 (P33981 whole entry, looked up): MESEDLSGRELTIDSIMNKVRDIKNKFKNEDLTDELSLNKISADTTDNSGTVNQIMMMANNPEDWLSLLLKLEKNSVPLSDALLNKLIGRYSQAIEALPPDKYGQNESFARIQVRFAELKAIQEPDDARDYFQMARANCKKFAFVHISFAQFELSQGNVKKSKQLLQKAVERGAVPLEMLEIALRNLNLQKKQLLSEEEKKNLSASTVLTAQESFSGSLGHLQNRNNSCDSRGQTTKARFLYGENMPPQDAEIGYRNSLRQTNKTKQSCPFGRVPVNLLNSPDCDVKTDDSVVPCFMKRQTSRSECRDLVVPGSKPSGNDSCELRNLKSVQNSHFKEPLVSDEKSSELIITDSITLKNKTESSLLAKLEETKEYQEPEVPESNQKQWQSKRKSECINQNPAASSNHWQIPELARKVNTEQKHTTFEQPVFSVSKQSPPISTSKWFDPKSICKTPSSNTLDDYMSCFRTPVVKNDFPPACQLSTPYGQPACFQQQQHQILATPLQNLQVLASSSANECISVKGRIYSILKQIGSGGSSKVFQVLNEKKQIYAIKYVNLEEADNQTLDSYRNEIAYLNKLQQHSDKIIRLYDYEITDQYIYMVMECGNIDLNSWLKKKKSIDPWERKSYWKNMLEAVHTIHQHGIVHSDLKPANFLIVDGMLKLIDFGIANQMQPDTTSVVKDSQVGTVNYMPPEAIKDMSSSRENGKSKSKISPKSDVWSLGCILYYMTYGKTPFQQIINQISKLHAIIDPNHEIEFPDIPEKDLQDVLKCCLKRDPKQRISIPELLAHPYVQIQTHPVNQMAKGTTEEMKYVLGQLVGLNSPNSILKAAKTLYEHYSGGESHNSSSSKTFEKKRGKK
inactive: [1] -0.032 | [2] -0.1 | [3] 0.09 | [4] -0.034 | [5] 0.004 | [6] 0.039 | [7] 0.258 | [8] 0.054 | [9] -0.039 | [10] -0.032 | [11] 0.008 | [12] 0.111 | [13] 0.025 | [14] -0.036 | [15] 0.001 | [16] 0.018 | [17] -0.008 | [18] -0.011 | [19] 0.017 | [20] 0.013

TMEM70 (UniProt Q9BUB7)
Chain of UniProt Q9BUB7 (Q9BUB7 whole entry, looked up): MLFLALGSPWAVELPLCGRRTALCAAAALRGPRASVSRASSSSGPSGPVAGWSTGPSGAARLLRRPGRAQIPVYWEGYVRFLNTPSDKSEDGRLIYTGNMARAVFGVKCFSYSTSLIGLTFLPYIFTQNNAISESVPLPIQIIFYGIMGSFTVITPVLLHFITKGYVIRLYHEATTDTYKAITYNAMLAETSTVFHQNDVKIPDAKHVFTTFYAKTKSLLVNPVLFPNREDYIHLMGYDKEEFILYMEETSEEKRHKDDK
inactive: [1] -0.018 | [2] -0.003 | [3] -0.106 | [4] 0.03 | [5] 0.038 | [6] -0.073 | [7] 0.011 | [8] 0.006 | [9] -0.028 | [10] 0.086 | [11] 0.001 | [12] -0.026 | [13] 0.012 | [14] -0.063 | [15] -0.002 | [16] -0.01 | [17] 0.01 | [18] 0.103 | [19] 0.058 | [20] 0.003

TDRD3 isoform 3 (UniProt Q9H7E2)
inactive: [1] 0.051 | [2] -0.029 | [3] -0.019 | [4] 0.086 | [5] 0.005 | [6] 0.257 | [7] -0.085 | [8] -0.059 | [9] 0 | [10] 0.051 | [11] -0.03 | [12] 0.009 | [13] -0.094 | [14] 0.01 | [15] -0.018 | [16] -0.073 | [17] -0.004 | [18] 0 | [19] -0.102 | [20] 0.026

TTL (UniProt Q8NG68)
inactive: [1] 0.056 | [2] 0.01 | [3] 0 | [4] 0.019 | [5] -0.001 | [6] -0.027 | [7] 0.097 | [8] 0.006 | [9] -0.074 | [10] 0.019 | [11] 0.014 | [12] 0.101 | [13] -0.029 | [14] 0.037 | [15] 0.018 | [16] 0.016 | [17] -0.065 | [18] 0.063 | [19] 0.063 | [20] -0.074

TCAF2 (UniProt A6NFQ2)
inactive: [1] -0.006 | [2] -0.218 | [3] -0.003 | [4] -0.059 | [5] -0.038 | [6] -0.027 | [7] -0.033 | [8] -0.022 | [9] -0.047 | [10] -0.005 | [11] 0.009 | [12] -0.009 | [13] 0.078 | [14] -0.017 | [15] 0.013 | [16] 0.022 | [17] 0.055 | [18] -0.005 | [19] -0.021 | [20] 0.063

TBC1D23 (UniProt Q9NUY8)
inactive: [1] 0.003 | [2] -0.01 | [3] 0.017 | [4] 0.022 | [5] -0.015 | [6] 0.011 | [7] -0.018 | [8] -0.018 | [9] -0.001 | [10] 0 | [11] 0.034 | [12] 0.002 | [13] 0.004 | [14] -0.021 | [15] 0.03 | [16] 0.032 | [17] -0.05 | [18] 0.014 | [19] 0.012 | [20] -0.012

TUBB (UniProt P07437)
inactive: [1] 0.029 | [2] -0.017 | [3] 0.014 | [4] -0.006 | [5] 0.008 | [6] 0.008 | [7] -0.03 | [8] 0.006 | [9] 0.043 | [10] 0.027 | [11] -0.013 | [12] 0.011 | [13] 0.038 | [14] -0.009 | [15] 0.037 | [16] 0.049 | [17] 0.003 | [18] 0.007 | [19] 0.014 | [20] 0.009

TPM4 (UniProt P67936)
Chain of UniProt P67936 (P67936 whole entry, looked up): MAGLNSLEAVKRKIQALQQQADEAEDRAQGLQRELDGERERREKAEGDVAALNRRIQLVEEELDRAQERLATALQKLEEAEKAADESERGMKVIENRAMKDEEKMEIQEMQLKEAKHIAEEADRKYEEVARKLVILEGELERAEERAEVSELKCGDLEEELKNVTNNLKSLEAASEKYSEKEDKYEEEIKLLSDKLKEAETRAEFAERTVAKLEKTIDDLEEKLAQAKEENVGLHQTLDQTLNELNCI
inactive: [1] 0.028 | [2] 0.048 | [3] 0.005 | [4] 0.058 | [5] -0.012 | [6] 0.001 | [7] 0.009 | [8] -0.064 | [9] -0.012 | [10] 0.028 | [11] -0.019 | [12] -0.021 | [13] 0.003 | [14] -0.023 | [15] -0.023 | [16] -0.038 | [17] 0.012 | [18] 0.01 | [19] 0.013 | [20] 0.006

TRAPPC12 (UniProt Q8WVT3)
inactive: [1] -0.049 | [2] -0.01 | [3] -0.048 | [4] -0.047 | [5] -0.018 | [6] -0.005 | [7] -0.061 | [8] -0.003 | [9] -0.005 | [10] 0.027 | [11] 0.001 | [12] -0.011 | [13] 0.064 | [14] 0.02 | [15] -0.014 | [16] -0.022 | [17] -0.003 | [18] 0.008 | [19] -0.001 | [20] 0.009

TIMM44 (UniProt O43615)
inactive: [1] -0.019 | [2] -0.02 | [3] -0.008 | [4] -0.019 | [5] 0.041 | [6] -0.012 | [7] 0.03 | [8] -0.019 | [9] 0.004 | [10] -0.011 | [11] 0.03 | [12] 0.005 | [13] -0.008 | [14] -0.076 | [15] 0.013 | [16] 0.066 | [17] 0.025 | [18] -0.035 | [19] -0.005 | [20] 0.015

TXNRD2 (UniProt Q9NNW7)
Chain of UniProt Q9NNW7 (Q9NNW7 whole entry, looked up): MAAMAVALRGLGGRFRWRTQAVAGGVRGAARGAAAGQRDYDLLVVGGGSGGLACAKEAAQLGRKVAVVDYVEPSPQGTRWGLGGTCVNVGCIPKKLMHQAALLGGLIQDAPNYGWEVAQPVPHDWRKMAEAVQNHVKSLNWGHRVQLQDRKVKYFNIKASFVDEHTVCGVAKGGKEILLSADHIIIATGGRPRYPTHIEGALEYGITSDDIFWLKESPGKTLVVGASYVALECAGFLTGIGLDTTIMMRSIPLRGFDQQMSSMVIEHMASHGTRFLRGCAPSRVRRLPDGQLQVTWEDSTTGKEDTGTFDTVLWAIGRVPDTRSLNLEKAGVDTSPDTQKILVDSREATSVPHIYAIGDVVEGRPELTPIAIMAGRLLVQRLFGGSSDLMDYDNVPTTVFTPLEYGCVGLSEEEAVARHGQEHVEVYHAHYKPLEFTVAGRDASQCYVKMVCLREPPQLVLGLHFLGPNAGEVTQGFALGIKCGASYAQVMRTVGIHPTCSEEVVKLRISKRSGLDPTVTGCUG
inactive: [1] -0.01 | [2] -0.085 | [3] 0.049 | [4] 0.008 | [5] -0.025 | [6] 0.009 | [7] -0.031 | [8] 0.017 | [9] 0.044 | [10] -0.007 | [11] 0.014 | [12] -0.002 | [13] 0.025 | [14] -0.107 | [15] 0 | [16] 0.008 | [17] -0.038 | [18] -0.014 | [19] 0.001 | [20] 0.006

TRIM25 (UniProt Q14258)
inactive: [1] -0.01 | [2] -0.024 | [3] 0.028 | [4] -0.004 | [5] -0.028 | [6] 0.032 | [7] 0.008 | [8] 0.064 | [9] 0.021 | [10] -0.009 | [11] -0.001 | [12] -0.001 | [13] -0.013 | [14] 0.055 | [15] -0.011 | [16] -0.002 | [17] -0.005 | [18] 0.005 | [19] 0.004 | [20] 0.006

TBC1D2B (UniProt Q9UPU7)
Chain of UniProt Q9UPU7 (Q9UPU7 whole entry, looked up): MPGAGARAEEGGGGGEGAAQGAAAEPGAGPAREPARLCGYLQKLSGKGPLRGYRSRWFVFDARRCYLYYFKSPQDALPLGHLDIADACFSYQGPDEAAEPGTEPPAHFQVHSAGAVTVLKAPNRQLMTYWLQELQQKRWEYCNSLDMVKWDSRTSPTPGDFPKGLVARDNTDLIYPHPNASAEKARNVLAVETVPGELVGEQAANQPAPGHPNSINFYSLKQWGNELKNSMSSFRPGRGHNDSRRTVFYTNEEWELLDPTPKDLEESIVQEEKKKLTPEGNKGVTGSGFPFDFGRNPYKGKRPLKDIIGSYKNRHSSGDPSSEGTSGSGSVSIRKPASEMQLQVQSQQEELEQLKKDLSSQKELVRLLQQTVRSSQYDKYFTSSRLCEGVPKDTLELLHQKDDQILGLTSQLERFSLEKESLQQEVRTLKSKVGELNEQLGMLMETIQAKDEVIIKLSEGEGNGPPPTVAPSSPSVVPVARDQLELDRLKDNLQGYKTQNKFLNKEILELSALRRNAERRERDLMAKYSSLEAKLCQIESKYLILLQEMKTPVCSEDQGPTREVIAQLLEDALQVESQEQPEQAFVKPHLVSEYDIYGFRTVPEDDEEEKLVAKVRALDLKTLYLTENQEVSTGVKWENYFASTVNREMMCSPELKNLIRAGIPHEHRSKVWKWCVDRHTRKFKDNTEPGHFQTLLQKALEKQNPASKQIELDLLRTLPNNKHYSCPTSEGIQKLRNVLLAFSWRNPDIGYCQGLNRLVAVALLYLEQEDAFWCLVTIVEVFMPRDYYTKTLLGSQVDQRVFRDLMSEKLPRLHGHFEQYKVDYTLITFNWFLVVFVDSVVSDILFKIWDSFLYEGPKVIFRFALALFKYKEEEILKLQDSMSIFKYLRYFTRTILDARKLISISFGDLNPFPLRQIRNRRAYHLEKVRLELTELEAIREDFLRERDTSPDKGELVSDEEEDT
inactive: [1] -0.005 | [2] -0.028 | [3] 0.098 | [4] 0.03 | [5] -0.053 | [6] 0.042 | [7] -0.111 | [8] -0.031 | [9] -0.024 | [10] -0.075 | [11] 0.075 | [12] -0.017 | [13] 0.008 | [14] 0.003 | [15] -0.054 | [16] 0.058 | [17] 0.006 | [18] -0.03 | [19] 0.031 | [20] 0.025
